Outcome and AC50 data for 27 compounds are collected here from PubChem BioAssay (EPA / NIEHS).

For orientation: AC50 means the midpoint of the concentration-response curve, whichever way the signal moves.

“And” between values parts separate entries of the source, which are not always exact repeats. Equal entries are not always repeated. Inconclusive results are not listed. The source made the active and inactive calls. Rule for the calls, unless noted: active = hit-call score of the fitted dose curve at least 0.9, where 1 is the maximum; inactive = score below 0.9. Peptide text beside a SMILES is read from it.

Experiment [1] can be described thus: BSK_BT_PBMCCytotoxicity: PBMC Cytotoxicity Assessment in the BioMAP Diversity Plus: BT Assay (AID 2284225).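 Note: PBMC viability measured by Alamar Blue dye reduction fluorescence.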 As to conditions: primary human B cells with PBMC. In a few lines: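 PBMC (75,000/well) pretreated with compound 1 h, then activated with SEB and TSST-1 (20 ng/mL each final), incubated 90 h; Alamar Blue added 6 h, fluorescence read at 546/580 nm. Fitted relative to DMSO.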

Read-out in experiment [2]: Secreted IgG (sIgG), gene 3500
As to the kind of experiment: BSK_BT_sIgG: BioMAP Diversity Plus: BT Assay for Secreted IgG (sIgG) Biomarker Activity (AID 2284226). As to conditions: primary human B cells with PBMC. Put shortly: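 Read-out: ELISA for secreted IgG after 24 h of chemical exposure in a B cell plus PBMC co-culture. Values reflect upward-direction fitting against DMSO negative controls.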

Read-out in experiment [3]: Interleukin 6 (IL6), IL6 (gene 3569)
Briefly: BSK_BT_xIL6: BioMAP Diversity Plus: BT Assay for Interleukin 6 (IL6) Biomarker Activity (AID 2284228). The conditions noted are these: primary human B cells with PBMC. Put shortly:
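Readout: secreted IL-6 via Luminex xMAP multiplex, 24 h post-dosing. System: primary human B cells co-cultured with PBMC. Signal change scored relative to DMSO vehicle, positive fitting direction.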

Read-out in experiment [4]: Interleukin 17A (IL17A), IL17A (gene 3605)
As to the kind of experiment: BSK_BT_xIL17A: BioMAP Diversity Plus: BT Assay for Interleukin 17A (IL17A) Biomarker Activity (AID 2284229). As to conditions: primary human B cells with PBMC. Put shortly:
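Luminex xMAP readout of secreted IL-17A; human B cell + PBMC co-culture; 24 h post-dose; positive-direction fit vs DMSO negative control.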

Read-out in experiment [5]: Tumor necrosis factor (Homo sapiens) (UniProt P01375)
As to the kind of experiment: BSK_BT_xTNFa: BioMAP Diversity Plus: BT Assay for Tumor necrosis factor alpha (TNF-alpha) Biomarker Activity (AID 2284230). The conditions noted are these: primary human B cells with PBMC. In a few lines:
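Human primary co-culture of B cells and peripheral blood mononuclear cells; TNF-alpha in supernatant, 24 h post-dose, Luminex multiplex; DMSO = baseline.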

Read-out in experiment [6]: Vascular cell adhesion molecule 1 (VCAM1), VCAM1 (gene 7412)
As to the kind of experiment: BSK_MyoF_VCAM1: BioMAP Diversity Plus: MyoF Assay for Vascular cell adhesion molecule 1 (VCAM1) Biomarker Activity (AID 2284231). As to conditions: primary human lung fibroblasts. Put shortly: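 MyoF system, lung fibroblasts; 24 h post-dose; VCAM-1 by ELISA; gain-of-signal fit vs DMSO baseline.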

A short description of experiment [7]: TAMU_HCS_1.5hr_SingleDonor1434_Cytotoxicity: Cytotoxicity Assessment using High-content Screening (HCS) Fluorescent Imaging for the Texas A&M University (TAMU) 1.5-hr Human Induced Pluripotent Stem Cell (iPSC)-derived Cardiotoxicity Assay (AID 2284234; active = hit-call score of the fitted dose curve at least 0.9, where 1 is the maximum). Put shortly: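 Human iPSC-derived cardiomyocytes dosed at 0.2, 1, 10, 100 uM final (0.5% DMSO) for 90 min at 37 C. Hoechst 33342-stained nuclei counted by 10x high-content imaging; POD is EC10, a 10% drop in total cell count versus DMSO.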

Experiment [8] is described as follows: CCTE_Mundy_HCI_Cortical_NOG_NeuronCount: CCTE's Neurite Outgrowth Assay in rat cortical cells for Neuron Count, Mundy Lab (AID 2284236; active = hit-call score of the fitted dose curve at least 0.9, where 1 is the maximum;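 note: neurons counted by imaging betaIII-tubulin and Hoechst stained cortical cells; cells exposed to compound for about 48 hours before fixation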). In a few lines:
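Read-out: neuron number by high-content imaging of betaIII-tubulin (Alexa Fluor-488) and Hoechst-labelled rat primary cortical cells.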

Experiment [9] is described as follows: UKN2_HCS_IMR90_cell_viability: Viability Assessment in the University of Konstanz (UKN) Leist Lab Neural Crest Cell Migration Assay in human induced IMR90 Pluripotent Stem Cells (UKN2) (AID 2284233).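 Note: viability of neural crest cells differentiated from IMR90 iPSC measured by calcein-AM fluorescence imaging.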 In a few lines: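 Neural crest cells derived from IMR90 iPSC migrate into a stopper-free zone for 24 h in EGF/FGF medium, then are exposed to compound for 24 h. Viability assessed by calcein-AM and Hoechst staining with high-content imaging, fitted bidirectionally versus DMSO.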

Tumor necrosis factor (Homo sapiens), sequence (P01375 whole entry, looked up): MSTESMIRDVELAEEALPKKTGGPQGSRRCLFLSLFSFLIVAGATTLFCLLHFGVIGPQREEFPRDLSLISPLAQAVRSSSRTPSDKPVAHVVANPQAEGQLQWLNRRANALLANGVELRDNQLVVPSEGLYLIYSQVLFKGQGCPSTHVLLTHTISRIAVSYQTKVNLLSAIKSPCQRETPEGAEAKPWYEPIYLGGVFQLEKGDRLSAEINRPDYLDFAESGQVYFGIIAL

As to `CCCCC1C(=O)N(c2ccccc2)N(c2ccccc2)C1=O`, the outcome in experiment [1], in experiment [2], in experiment [3], in experiment [4], in [5] and in experiment [6] was inactive.
For `C=CC(=O)OCCCCCCCC(C)C`, the outcome in experiment [1], in experiment [3], in experiment [4], in [5] and in experiment [6] was inactive. Further, the AC50 in experiment [2] was 20 µM (active).
On to `O=C(Cl)c1c(Cl)c(Cl)c(C(=O)Cl)c(Cl)c1Cl`, for which the outcome in experiment [1], in [2], in experiment [3], in [4], in experiment [5] and in experiment [6] was inactive.
As for `CC=C(C)C=CC=C(C)C`, the half-maximal activity concentration (AC50) in [1] was 19.9 µM (active); in experiment [2] it was 12.3 µM (active); in [3], 14.1 µM (active); in [5], 27.7 µM (active). For the same compound, the result in [4] and in [6] was inactive.
On to `CCOC(=O)/C=C\C(=O)OCC`, for which the result in experiment [1], in experiment [2], in experiment [3], in experiment [4], in experiment [5] and in [6] was inactive.
`CC/C=C\C/C=C\C/C=C\CCCCCCCC(=O)OC`: the AC50 in experiment [1] was 17.4 µM (active); in [2], 5.15 µM (active); in experiment [3] it was 13.5 µM (active); in [4], 12 µM (active); in [5], 27.8 µM (active); in experiment [6], 11.1 µM (active).
Take `CCCCCCCO`: the result in [1], in [2], in [3], in experiment [4], in [5] and in [6] was inactive.
For `C=CC(=O)OCC(C)OCC(C)OCC(C)OC(=O)C=C` (centres undefined), the AC50 in experiment [1] is 13.1 µM (active); in experiment [2], 3.06 µM (active); in experiment [3], 5.07 µM (active); in experiment [4], 7.92 µM (active); in experiment [5] it was 10.3 µM (active); in experiment [6], 30.1 µM (active).
With `C=CCCCCCCCCC=O`, the result in experiment [1], in [2], in experiment [3], in experiment [4], in [5] and in experiment [6] was inactive.
As to `CC(C)c1cccc(C(C)C)c1N`, the result in experiment [1], in [2], in experiment [3], in experiment [4], in [5] and in experiment [6] was inactive.
With `CC/C=C\CCOC(=O)c1ccccc1O`, the result in [1], in [3], in experiment [4] and in experiment [5] was inactive. In addition, the AC50 was 7.02 µM (active) in [2] and 34.2 µM (active) in [6].
Turning to `CC(Cl)COP(=O)(OCC(C)Cl)OCC(C)Cl` (centres undefined), the result in experiment [1], in experiment [2], in experiment [3], in experiment [4], in [5] and in experiment [6] was inactive.
Take `C=CC(=O)OCCCCCCOC(=O)C=C`: the AC50 in experiment [1] is 14.3 µM (active); in [2], 5.85 µM (active); in experiment [3], 7.22 µM (active); in experiment [4], 6.04 µM (active); in experiment [5], 13.1 µM (active); in experiment [6], 20 µM (active).
`O=C(Oc1ccccc1)c1ccccc1C(=O)Oc1ccccc1`: the AC50 in experiment [1] and in experiment [6] was 20 µM (active) in each case. The result in experiment [2], in experiment [3], in [4] and in experiment [5] was inactive.
With `Fc1ccc(Br)cc1`, the result in experiment [1], in [2], in experiment [3], in [4], in experiment [5] and in experiment [6] was inactive.
Turning to `CCNc1nc(NC(C)(C)C)nc(OC)n1`, the outcome in experiment [1], in [3], in experiment [4], in experiment [5] and in [6] was inactive. In addition, the AC50 in [2] was 13.9 µM (active).
For the compound `Cc1c(O)cccc1O`, the outcome in [1], in experiment [2], in [3], in experiment [4], in experiment [5] and in [6] was inactive.
In the case of `CCCCCCCCCCCC(C)=O`, the outcome in experiment [1], in experiment [2], in experiment [3], in experiment [4], in experiment [5] and in [6] was inactive.
For `CC(C)CCCCCOC(=O)CS`, the result in experiment [1], in experiment [2], in experiment [3], in experiment [4], in experiment [5] and in [6] was inactive.
In the case of `COC(=O)[C@H](Cc1ccccc1)NC(=O)[C@@H](N)CC(=O)O` (H-Asp-Phe-OMe), the compound was called inactive in experiment [7] and in experiment [8].
For `CCCCNS(=O)(=O)c1ccccc1`, the compound was classed as inactive in [9] and in experiment [8].
Take `Oc1ccc(/C=C/c2cc(O)cc(O)c2)cc1`: the result in [1] and in experiment [6] was inactive. Moreover, the AC50 in experiment [2] is 6.86 µM (active); in experiment [3], 35.4 µM (active); in experiment [4], 20 µM (active); in experiment [5], 25.7 µM (active).
Turning to `C[N+](C)(C)CCCNS(=O)(=O)C(F)(F)C(F)(F)C(F)(F)C(F)(F)C(F)(F)C(F)(F)C(F)(F)C(F)(F)F`, the outcome in experiment [1] and in experiment [3] was inactive. Also, the AC50 in experiment [2] is 52.4 µM (active) and 52.6 µM (active); in [4], 30 µM (active); in experiment [5], 30 µM (active) and 20.4 µM (active); in [6] it was 44.5 µM (active) and 57 µM (active).
`O=C1CCCCCCCCCCCN1`: the result in [1], in [2], in experiment [3], in experiment [4], in experiment [5] and in [6] was inactive.
Consider `CCCCCCC=O`, for which the outcome in experiment [1], in [2], in experiment [3], in experiment [4], in [5] and in [6] was inactive.
For `COc1ccc(C(=O)/C(Br)=C\C(=O)O)cc1`, the AC50 in experiment [1] is 27.6 µM (active) and 25.4 µM (active); in experiment [2], 6.83 µM (active) and 8.75 µM (active); in experiment [3], 20 µM (active); in experiment [4], 24.3 µM (active) and 25.6 µM (active); in experiment [5] it was 31.3 µM (active) and 29.5 µM (active); in experiment [6], 25.5 µM (active) and 10.5 µM (active).
As to `c1ccc2c(c1)[nH]c1ccccc12`, the result in experiment [1], in [2], in [3], in experiment [4], in experiment [5] and in experiment [6] was inactive.
